From ChEMBL document CHEMBL3988442, “University of Dundee, Small-Polar-MMV Screening Library” (2021)
In all, about 48,000 compounds went through this assay and about 13,000 (27%) showed an effect of 50% or more. The list shows a part of the results.

Tested on: Wolbachia pipientis
Assay: Anti-Wolbachia Cell-Based Screen
Type: functional
Set-up: scale not given: in the data most compounds retested in dose-response had high values
Conditions: 5 µM

Compound	Percent Effect
Cc1ccc(C(C)NCCc2nccn2Cc2ccccc2)o1 (configuration not stated)	-3.119%
Cc1cc2c(=O)n3c(nc2s1)CCN(Cc1cncn1C)CC3.Cl	111.2%
Cc1cnn(CC2CCCN2C(=O)Cc2cn3ccsc3n2)c1 (configuration not stated)	12.98%
CCN(CC1CCOC1)C(=O)NCc1nnc2n1CCCCC2 (configuration not stated)	91.82%
CN1C[C@@H](C(=O)NCC(F)(F)F)[C@@]2(CCc3ccccc3C(=O)N2)C1	103.7%
Cc1nc(C)n(CC2CCCCN2Cc2nc3ccccc3o2)n1 (configuration not stated)	96.27%
CC(C)c1cc(C(=O)N2CCCC(n3cncn3)C2)n[nH]1 (configuration not stated)	96.9%
Cc1cc(N2CCC(CO)(CC3CCCCO3)CC2)c2ccccc2n1 (configuration not stated)	-1.662%
CN1[C@@H](c2ccccc2)[C@@H](C(=O)NCc2ccncc2)C[C@@]1(C)C(=O)O	1.416%
COc1ccc(CCNC(=O)NCc2cccc(C(N)=O)c2)cc1OC	9.819%
O=C(NCC1CCOC1)c1ccc(OCC(F)(F)F)nc1 (configuration not stated)	-6.921%
O=C(c1ccccn1)N1CCC2(COc3ncccc3S(=O)(=O)N2)C1 (configuration not stated)	107.8%
CN(Cc1nncn1C)C(=O)c1cc(COc2ccccc2F)[nH]n1	-12.02%
O=C(Cn1nc2c(cc1=O)CCCC2)N[C@@H](Cc1ccccc1)C(=O)O	3.393%
Cc1c(C(=O)N[C@H]2CN(CCS(C)(=O)=O)C[C@@H]2C2CC2)cnn1C	4.067%
Cc1nn(CC(C)C)c(N(C)C)c1CNCCC(=O)NC(C)C	-6.967%
Nc1c(N2CCCCC2)ncnc1N1CCOCC1	114.1%
CCSCCC(=O)N1CCc2[nH]nc(COc3ccccc3)c2C1	89.78%
Cc1ccc(-c2cc(C(=O)NCCCc3csc(N)n3)[nH]n2)o1	17.13%
Cc1nc2cc(=O)[nH]n2c(C)c1CC(=O)Nc1cn[nH]c1	-20.81%
Cc1cc(C)cc(CCC(=O)NC(C)c2nnn[nH]2)c1 (configuration not stated)	-2.993%

Compound	Percent Effect
COc1ccc(C)cc1CN1CCN(Cc2nccn2C)CC1	-6.315%
Cn1cnc(S(=O)(=O)N2CCN(CC3CC3)c3ncccc3C2)c1.O=C(O)C(F)(F)F.O=C(O)C(F)(F)F	-19.75%
CN(C)C(=O)c1cccnc1-c1ccc2c(c1)OCCO2	-4.201%
COc1ccccc1-n1cc(CN2CCN(C)[C@@H]3CS(=O)(=O)C[C@@H]32)cn1	-2.085%
CC(CCc1ccccc1F)C(=O)NS(=O)(=O)N(C)C(C)C (configuration not stated)	-0.5241%
Cc1nc(C)c(C(=O)N2CCc3ccc(F)cc3C2C)o1 (configuration not stated)	2.437%
CC(NC(=O)Cn1cccn1)c1ccc2c(c1)OCCCO2 (configuration not stated)	-3.831%
O=C(CC1CCN(c2cccnn2)CC1)Nc1cccnc1	90.02%
Cc1cccc(N2CCN(CC(=O)N3CCCC(N(C)C)CC3)CC2)c1 (configuration not stated)	-50.72%
O=C(CN1CC(n2cccn2)C1)NCCCN1CCCC1=O	95.99%
O=C(O)C(F)(F)F.O=C(O)C(F)(F)F.O=C(O)c1c(-c2ccncc2)ncc2c1CCN(C1CCOC1)C2 (configuration not stated)	-10.9%
Cc1nn(C)cc1-c1ccnc(N2CCN(c3ccccc3)C(=O)C2)n1	-10.97%
Cc1cc2ccccc2n1CCC(=O)NCc1ncc[nH]1	-13.5%
COCCOCC(=O)NCCCOC1CCCc2ccccc21 (configuration not stated)	-58.49%
CCn1ncc(CN2CCC(O)(Cn3ccc4ncccc43)CC2)c1C	101.2%
COCc1ncn2c1CN(S(=O)(=O)Cc1ccc(C)cc1)CC2.O=C(O)C(F)(F)F	14.75%
CN(C)S(=O)(=O)NCc1cccnc1Oc1ccc(F)c(F)c1	-7.83%
CO[C@@H]1CC[C@H]2[C@H]1OCCN2Cc1ccc(F)c(F)c1.O=C(O)C(F)(F)F	101.8%
CN(C1CCN(c2ccccn2)CC1)S(=O)(=O)c1ccccc1F	-17.13%
CN1CCC2(CC1)CCN(C(=O)c1onc3ccccc13)C2	92.75%
O=c1[nH]c(-c2ccncc2)ncc1-c1ccnc(NC2CC2)n1	114.3%

Compound	Percent Effect
Cc1cc(C)cc(CN2CCCC2c2noc(C)n2)c1 (configuration not stated)	-1.497%
CCN1CCC(CC(=O)NC[C@H]2CCc3ccccc3O2)CC1	15.83%
Cc1nc(CC(=O)N2CCC3(CC2)CC(=O)N(CC2CCCO2)C3)cs1 (configuration not stated)	8.939%
CCN(CC)C(=O)[C@@H]1C[C@@H](N)CN1C(=O)c1cc2c([nH]c1=O)CCC2	-5.971%
COc1ccc(C(=O)NS(=O)(=O)c2ccc(C#N)cc2C(F)(F)F)cc1	-4.886%
O=C(Nc1cc(C(F)(F)F)c[nH]c1=O)c1ccco1	-1.817%
Cc1[nH]c2ccccc2c1-c1ccnc(NC[C@H](O)CO)n1	2.314%
CS(=O)(=O)NCc1cnc2n1CCN(Cc1ccsc1)CC2.O=C(O)C(F)(F)F	-2.337%
CC(C)c1nc(C2CCCN2C(=O)c2nccnc2N)no1 (configuration not stated)	-0.7868%
CCOc1ccc(NC(=O)NC2CCc3nc(C)nn3C2)cc1Cl (configuration not stated)	-21%
O=C1CC(c2ccccc2)c2cnn(C3CCCC3)c2N1 (configuration not stated)	5.906%
Cc1ccsc1-c1nnc(SCC(=O)O)n1C(C)c1ccccc1 (configuration not stated)	-0.1706%
Cc1cc(C(=O)N2CCCC(N3CCNC3=O)C2)nn1C(C)(C)C (configuration not stated)	-5.29%
O=C(Cc1ccc2c(c1)CCC2)N1CCCC(n2cccn2)C1 (configuration not stated)	-2.086%
CN(C)c1cnn(Cc2nc3ccccc3n2C)c(=O)c1	116.1%
NC(=O)CC1CCN(C(=O)CCOc2ccc(Cl)cc2)CC1	-10.96%
COc1cc(C(C)=O)ccc1OCC(=O)N(CC(C)C#N)C1CC1 (configuration not stated)	-5.755%
COc1ccccc1C(=O)NC(c1ccccn1)[C@H]1CC[C@H](CN)CC1 (some centres not stated)	100.4%
c1cnc(CC2CCN(c3cnccn3)CC2)cn1	139.5%
COCCN(C)CC(=O)N1C[C@H]2CC[C@@H]1CN(C(=O)c1ccncc1)C2	3.629%
